14-3-3 Bad PPI – disrupts binding of bovine 14-3-3 zeta to phospho-Bad peptide. TR-FRET 14-3-3zeta/Dy647-pBad peptide displacement, 1 h. P63103. AID 781. hit rate 0.71% among 220,000. inhibition, % at 21.7 µM;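 active = inhibition above about 70%, limit read from the data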
Target sequence (P63103 whole entry, looked up): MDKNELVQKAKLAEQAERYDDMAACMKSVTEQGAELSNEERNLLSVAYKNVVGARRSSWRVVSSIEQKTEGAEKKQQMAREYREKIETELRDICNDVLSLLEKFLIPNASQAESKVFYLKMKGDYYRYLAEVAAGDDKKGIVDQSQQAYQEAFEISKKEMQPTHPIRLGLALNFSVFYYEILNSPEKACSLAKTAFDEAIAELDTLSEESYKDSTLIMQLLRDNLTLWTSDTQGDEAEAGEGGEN
eIF4E-4G inh – eIF4E/eIF4G interaction inhibition in translation initiation; P63073+Q04637; inhibition, % at 21.7 µM; hit rate 0.37% among 220,000; TR-FRET eIF4E-eIF4GI(517-606) binding, 2 h
NCF1 inh – p47phox (human) inhibition | P14598 | p47phox/p22phox peptide binding, fluorescence polarization, 2 h | inhibition, % at 24.7 µM | hit rate 0.53% among 220,000 | AID 1274
Target sequence (P14598 whole entry, looked up): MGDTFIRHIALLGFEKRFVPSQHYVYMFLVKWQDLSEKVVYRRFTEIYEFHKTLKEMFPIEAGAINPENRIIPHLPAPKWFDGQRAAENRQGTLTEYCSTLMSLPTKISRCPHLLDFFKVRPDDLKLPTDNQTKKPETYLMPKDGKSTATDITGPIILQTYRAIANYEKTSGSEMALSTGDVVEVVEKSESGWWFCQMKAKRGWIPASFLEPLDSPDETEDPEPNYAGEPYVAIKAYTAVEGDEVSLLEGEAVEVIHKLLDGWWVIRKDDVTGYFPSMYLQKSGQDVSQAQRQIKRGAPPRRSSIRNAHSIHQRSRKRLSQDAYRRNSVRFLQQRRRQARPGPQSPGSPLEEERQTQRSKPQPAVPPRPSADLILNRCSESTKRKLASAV
Mcl1 Bid PPI – Mcl-1/Bid interaction inhibition | Q07820 | TR-FRET Mcl-1/Bid-Dy647 peptide binding, 1536-well | inhibition, % at 21.7 µM | hit rate 0.97% among 220,000;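 active = compounds that cut the binding signal by more than half at the single screening dose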;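 note: His-tagged Mcl-1 with europium anti-His antibody binding Bid BH3 peptide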
Mcl1-Noxa inh – Mcl-1/Noxa interaction inhibition. Q07820. TR-FRET Mcl-1/Noxa peptide binding, 2 h. inhibition, % at 21.7 µM. hit rate 1.5% among 220,000. AID 1022;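 active = compounds that cut the protein-peptide binding signal by more than 50% relative to plate controls in a single-dose test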;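 note: His-tagged Mcl-1 with rhodamine Noxa BH3 peptide and terbium anti-His antibody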
Bim-Mcl-1 – human Bim-Mcl-1 interaction inhibition. Q07820. Bead-based flow cytometry, Bim peptide-Mcl-1 binding. inhibition, % at 10 µM. hit rate 0.1% among 190,000. AID 1009; in the data active = inhibition above about 40%
Each line names hits and unclear results; the compound was inactive in the other large screens; [ ] = dose if it differs, or a comment. A selection: hits, their analogues and other compounds. The true share with any hit is near 3.3%.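 Rule for the calls, unless noted: active = inhibition above about 30% (limit read from the data); inactive = the rest.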

CCCN(CC#CCOc1ccc(OC)cc1)CCC	14-3-3 Bad PPI 94
COC(=O)C1=Nc2ccccc2/C1=C\c1c(O)n(-c2cc(OC)ccc2OC)c(=O)[nH]c1=O	Mcl1-Noxa inh 65
COC(=O)c1ccc(CN2CCN(Cc3ccccc3)CC2)cc1	14-3-3 Bad PPI 76
CC1=CC(=O)NP(=O)(Oc2ccc3ccccc3c2)N1 (centres undefined)	eIF4E-4G inh 81
CCc1ccc(NP(=O)(Oc2ccccc2F)Oc2ccccc2F)cc1	none
Cc1nnc2n1-c1ccc(Cl)cc1C(c1ccccc1)=NC2	none
C=C1C2C[C@H](O)C(C)(C)[C@@]2(O)[C@H](O)C[C@]23C[C@@](C)(O)[C@H](CC[C@H]12)[C@H]3OC(C)=O (some centres undefined)	14-3-3 Bad PPI 93[fluorescence artefact?]
C[N+]1(C)C2CCC1CC(OC(=O)C(CO)c1ccccc1)C2 (centres undefined)	14-3-3 Bad PPI 91
CN1CCN(c2nc3ccccn3c(=O)c2C=C2C(=O)N(C)C(=O)N(C)C2=O)CC1	none
N/C(=N\N=C/c1ccc(-c2ccc(O)c(C(=O)O)c2)o1)N[N+](=O)[O-]	14-3-3 Bad PPI 95[fluorescence artefact?], eIF4E-4G inh 33[fluorescence artefact?], Mcl1-Noxa inh 87
CCN1CCN(Cc2ccc(C)cc2C)CC1	14-3-3 Bad PPI 77
Cn1c(O)c(C(c2ccccn2)c2c(O)n(C)c(=S)[nH]c2=O)c(=O)[nH]c1=S	14-3-3 Bad PPI 77
COc1ccc(CN2CCN(c3ccccc3F)CC2)cc1O	Mcl1 Bid PPI 81
CCOC(=O)c1c(/N=C/C2C(=O)NC(=S)NC2=O)sc(C)c1C	Mcl1 Bid PPI 67
C=CCN1CC[C@]23c4c5ccc(O)c4OC2C(=O)CC[C@@]3(O)C1C5 (some centres undefined)	none (no result: Bim-Mcl-1)
N=C1c2ccccc2CN1c1ccc(F)c([N+](=O)[O-])c1	none (no result: Bim-Mcl-1)
CN1/C(=C\C=C2C(=O)NC(=S)NC2=O)C(C)(C)c2ccccc21	Mcl1 Bid PPI 82
CCN1CCN(Cc2nnnn2C(C)(C)C)CC1	14-3-3 Bad PPI 75
CN1CCC(N(C)c2nc(-c3ccc([N+](=O)[O-])cc3)nc3ccccc23)CC1	Mcl1-Noxa inh 94
Cc1cc(Cl)ccc1C(=O)C1CCCN(C2CCSCC2)C1 (centres undefined)	none
CCOC(=O)c1c(/N=C/C2C(=O)NC(=S)NC2=O)sc2c1CCC2	14-3-3 Bad PPI 78
CCOc1ccccc1N1C(=O)NC(=O)/C(=C/c2ccc3c4c(cccc24)CC3)C1=O	none
COc1ccc(/C=N/N=C(/N)N[N+](=O)[O-])c(OC)c1	none
O=C(c1ccc2c(c1)ncn2-c1ccc(F)cc1F)N1CCC2(CC1)OCCO2	NCF1 inh 43
Cc1ccc(CN2CCN(C)CC2)c(C)c1	none
CC(=O)c1ccc(OC(C)C)c(Cc2c(O)[nH]c(=S)[nH]c2=O)c1	none
COc1cccc(N2C(=O)NC(=O)/C(=C/c3ccc4c5c(cccc35)CC4)C2=O)c1	Mcl1-Noxa inh 52
Cn1c(NN=O)nc2ccccc21	none
Fc1ccccc1N1CCN(Cc2c(F)cccc2F)CC1	none
O=C1c2ccccc2C(=O)N1Cc1nc2ccccc2c(=O)n1-c1ccccn1	eIF4E-4G inh 31
c1ccc(CC(NCc2ccco2)c2ccccc2)cc1 (centres undefined)	none
COC(=O)C(=O)N1CC2(C)CNCC(C)(C1)C2=O	none
Cc1ccc2c(c1Cl)NC(C(=O)O)C1CC(Sc3ccccc3[N+](=O)[O-])C(Cl)C21 (centres undefined)	Mcl1-Noxa inh 97 (no result: Bim-Mcl-1)
CCOc1ccc(N2C(=O)NC(=O)/C(=C\c3ccccc3[N+](=O)[O-])C2=O)cc1	none (no result: Bim-Mcl-1)
CCN(CC)C(=O)c1ccc(NC(=O)Nc2ccccc2F)cc1	none
Cc1ccc(NP(=O)(Nc2ccc(C)cc2)Oc2ccccc2)cc1	none
COc1ccccc1N1CCN(Cc2ccc(F)cc2)CC1	none
FC(F)(F)c1ccccc1CN1CCN(Cc2ccccc2)CC1	14-3-3 Bad PPI 74
Fc1ccccc1N1CCN(Cc2ccc3c(c2)OCO3)CC1	14-3-3 Bad PPI 77
NC(=O)Nc1ccc(C(=O)OCC(=O)Nc2ccc(Cl)cc2C(=O)c2ccccc2)cc1	none
CCCCCc1nc2c(c(=O)c3ccccc3n2C)c(=O)n1C1CCCCCC1	Mcl1 Bid PPI 54
CN(C)CP(=O)(O)CN(C)C=O	14-3-3 Bad PPI 91
Cc1ccc(CN2CCN(Cc3ccccc3F)CC2)cc1	none
Brc1ccccc1	Mcl1 Bid PPI 83 (no result: Bim-Mcl-1)
Cc1ccc(N2C(=O)NC(=O)/C(=C\c3cnc(-c4ccccc4)nc3)C2=O)cc1	Mcl1-Noxa inh 75
NCCCCCC(=O)OC1N=C(c2ccccc2Cl)c2cc(Br)ccc2NC1=O (centres undefined)	none
Cc1ccccc1-n1c(O)c(/C=C2/C(c3ccccc3)=Nc3ccccc32)c(=O)[nH]c1=O	none
Cc1ccccc1CN1CCN(C(=O)Cc2ccccc2)CC1	none
Cc1ccc(N2C(=O)NC(=O)/C(=C/c3ccoc3)C2=O)cc1	14-3-3 Bad PPI 75, eIF4E-4G inh 35, Mcl1-Noxa inh 77 (no result: Bim-Mcl-1)
CSc1ncc(/C=C2/C(=O)NC(=O)N(c3ccc(C)cc3)C2=O)cn1	none
O=C1NC(=S)N(c2ccccc2F)C(=O)/C1=C\c1cccs1	Mcl1-Noxa inh 86
CN1C(=O)CN=C(c2ccc(Cl)cc2)c2cc(Cl)ccc21	Mcl1 Bid PPI 97
CCOc1ccc(-n2c(-c3ccoc3)nc3ccccc3c2=O)cc1	Mcl1 Bid PPI 96
CCN(CC)C(=O)c1ccc2c(c1)C1C(Cl)C(Sc3ccccc3[N+](=O)[O-])CC1C(C(=O)O)N2 (centres undefined)	NCF1 inh 46, Mcl1-Noxa inh 63 (no result: Bim-Mcl-1)
COc1cc(/C=C/c2nc3ccccc3c(=O)n2-c2cccc(O)c2)ccc1O	Mcl1 Bid PPI 63, Mcl1-Noxa inh 96 (no result: Bim-Mcl-1)
COc1ccc(C)cc1NC1=NCCCS1	none
[N-]=[N+]=NC1C[C@H](n2ccc(=O)[nH]c2=O)O[C@@H]1CO (some centres undefined)	none
C[N+]1(C)[C@@H]2CC[C@H]1CC(OC(=O)C(CO)c1ccccc1)C2 (some centres undefined)	none
CCc1c(C)nc(N)nc1N1N=C1SC(C(C)=O)C(C)=O	none
Cc1cc(C)cc(NC2=NCCCS2)c1	none
CCOc1ccc(N2C(=O)/C(=C\c3cccs3)C(=O)NC2=S)cc1	Mcl1-Noxa inh 67
CCC(CC)N1CCN(C(=O)Cc2ccccc2)CC1	14-3-3 Bad PPI 71
CCN1CC2([N+](=O)[O-])CC=C(Cl)C([N+](=O)[O-])(C1)C2 (centres undefined)	none
CCOc1ccc(-c2c(C)n(-c3ccc(OCC)cc3)c3[n+]2CCCCC3)cc1	none (no result: Bim-Mcl-1)
O=[N+]([O-])c1cc(-c2ccc([As](=O)(O)O)cc2)ccc1[As](=O)(O)O	none (no result: Bim-Mcl-1)
Cn1c(=O)c2c(nc(N/N=C/c3c(O)n(-c4ccccc4)c(=S)[nH]c3=O)n2C)n(C)c1=O	none
